Source: PubChem BioAssay AID2546 (National Center for Advancing Translational Sciences (NCATS), 2010)
Where “and” joins values, the source holds several entries; their conditions need not be identical. Equal values may be shown once. Out of some 310,000 compounds screened, about 11,000 (3.5%) were called active. Where a call stands in place of a potency, no number is given. Roughly 8% stayed inconclusive and do not appear here. Calls come from the whole dose curve; as a rule, active = well fitted inhibition curve with a large enough effect; inconclusive = small, poorly fitted or top-dose-only effect, or effect the other way; inactive = flat fitted curve, though single readings scatter. Many of the other results were omitted from the sample, so actives are more common in it than they were.

Assay: VP16 counterscreen qHTS for inhibitors of ROR gamma transcriptional activity;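 note: Gal4-VP16 expression switched on by copper sulfate through the metallothionein promoter; nearly all actives have a fitted effect of over 50% in size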
Details: Drosophila S2 Gal4-VP16 UAS-luciferase, luminescence, 20 h; series mostly up to 53.6 µM
Potency is the fitted concentration of half-maximal effect.

SMILES	Potency
C#CCN(N(C)c1ncc(C(F)(F)F)cc1Cl)S(=O)(=O)c1ccc2ccccc2c1	inactive
C/C(=N\NC(N)=S)c1ccncc1	inactive
COc1cccc(CNS(=O)(=O)c2ccc3c(c2)N(C(C)=O)CCS3)c1	inactive
CCOc1ccc(CC(=O)NC2CCN(Cc3ccccc3)CC2)cc1	inactive
COc1cc(NC(=S)NCc2ccc(S(N)(=O)=O)cc2)cc(OC)c1	inactive
O=C(c1cccnc1)N1CCN(S(=O)(=O)c2cccs2)CC1	inactive
CCOC(=O)[C@@H]1[C@H]2COc3ccc(Br)cc3[C@H]2N2C(=O)N(c3ccc(Cl)cc3)C(=O)[C@@]12C	inactive
CC1CCN(S(=O)(=O)c2ccc3[nH]c(=O)ccc3c2)CC1	inactive
CCOc1c(Cl)cc(/C=N/O)cc1OC	inactive
CCCn1c(C2CCCN2c2nc(-c3ccc(C)cc3)cs2)nc2cc(Cl)c(N3CCCCC3)cc21 (stereo unspecified)	inactive
Cc1cc(-c2ccc(C)c(S(=O)(=O)NCCCN(Cc3ccccc3)C(C)C)c2)on1	inactive
CCC(C(=O)OC)n1cnc2scc(-c3ccc(C)cc3)c2c1=O (stereo unspecified)	inactive
O=C1c2ccccc2C(=O)N1CCOc1ccc(F)cc1	inactive
Cc1cc(SCC(=O)c2ccccc2)nc(SCC(=O)c2ccccc2)n1	inactive
COC(=O)c1ccc(N2CCOCC2)c(NC(=O)c2ccc(Br)o2)c1	inactive
COc1ccc(C(=O)Nc2ccccc2C(=O)NCc2ccco2)cc1	inactive
CC1(C)NC(=O)N(CC(=O)Nc2cc(C(F)(F)F)cc(C(F)(F)F)c2)C1=O	inactive
CC(=O)/C(=N\Nc1ccc(Cl)cc1Cl)Sc1cccc2cccnc12	5.01 µM (active)
Cc1ccc(/C=N/NC(=O)Cn2nc(C)c(Br)c2C)o1	inactive
COc1cc(C(=O)NC(=S)NCc2ccco2)cc(OC)c1OC	6.31 µM (active)
COc1ccc(CCN2CC(C(=O)NCCN3CCNC3=O)CCC2=O)cc1 (stereo unspecified)	inactive
CCC(=O)Nc1ccc(C(=O)Nc2ccc3c(c2)C(=O)N(CC2CCCO2)C3=O)cc1 (stereo unspecified)	inactive

SMILES	Potency
CCOC(=O)c1ccc(NC(=O)Cc2cccs2)cc1	inactive
COCCn1c(SCC(=O)N2CCCCCC2)nc2c(c1=O)SCC2	inactive
Cc1cccc(N2C(=O)N3[C@H](c4ccc(F)cc4)[C@@H]4C(=O)N(C5CCCCC5)C(=O)[C@@H]4[C@]3(Cc3ccccc3)C2=O)c1	inactive
CCN1CCN(c2sc(S(C)(=O)=O)nc2S(=O)(=O)c2ccc(Cl)cc2)CC1	inactive
COc1ccc(-c2nc(-c3ccccc3)no2)c(OC)c1	4.47 µM (active)
Cc1ccc(S(=O)(=O)N2CCOCC2)cc1C(=O)NCc1ccc(F)cc1	inactive
Cc1ccc(C)c(-n2c(SCC(=O)O)nc3sc4c(c3c2=O)CCCC4)c1	inactive
CCc1ccc(OCC(=O)N(Cc2ccccc2)C2CCS(=O)(=O)C2)cc1 (stereo unspecified)	inactive
COc1ccc(NC(=O)CCS(=O)(=O)c2cc3c(cc2Cl)NC(=O)CO3)cc1OC	inactive
CCc1c(C)c2ccc(OC3CCCCC3=O)cc2oc1=O (stereo unspecified)	inactive
Cc1c(Cl)c([N+](=O)[O-])nn1Cc1ccc(C(=O)N/N=C\c2cc(Cl)ccc2O)o1	11.2 µM (active)
C/C(=N\NC(=O)Cc1ccc(F)cc1)c1ccc(F)cc1	inactive
CC(=O)Nc1ccc(S(=O)(=O)N(C)CC(=O)NCCC2=CCCCC2)cc1	inactive
Cc1ccc(N=Nc2c(C)[nH]n(-c3ccccc3)c2=O)cc1	inactive
CCn1c(CC(=O)Nc2ccccc2)nnc1SCC(=O)N1CCOCC1	inactive
CCCc1cc(C(=O)N2CCCC(CO)(CCCc3ccccc3)C2)n(C)n1 (stereo unspecified)	inactive
CCOc1cc(/C=C(/C#N)c2ccc(Cl)cc2)cc(Cl)c1OCC(=O)O	0.794 µM (active)
CCC(C)c1ccccc1NC(=O)CN(C)CC(=O)Nc1ccccc1SC (stereo unspecified)	inactive
CCc1ccc(NC(=O)Cn2nc(C)c([N+](=O)[O-])c2C)cc1	inactive
COc1ccc(NC(=O)CSc2nncc(=O)n2N)cc1OC	inactive
Cc1nc2ccccc2n1CC(=O)N/N=C/c1cccnc1	inactive
COCc1cc(C)n(CC(=O)NCC2CCCO2)c(=O)c1C#N (stereo unspecified)	inactive

SMILES	Potency
CCc1ccc(OCC(=O)NCC(c2ccc(Cl)cc2)N2CCCCC2)cc1 (stereo unspecified)	inactive
COc1ccc(Sc2nc(-c3ccccc3)ncc2OC)cc1	inactive
Cc1noc(C)c1-c1ccc2ncnc(NCc3ccc4[nH]ccc4c3)c2c1	inactive
O=C(NC(=S)Nc1ccc(Cl)cc1Cl)C1CC1	5.62 µM (active)
COC(=O)c1cc(S(=O)(=O)N2CCN(c3cc(C)ccc3C)CC2)c[nH]1	inactive
COc1cccc(CC(=O)Nc2nc(-c3ccc(OC)c(OC)c3)cs2)c1	inactive
COc1ccc2nc(Nc3nc4ccc(NC(C)=O)cc4s3)sc2c1	7.08 µM (active)
COc1ccccc1N1CCN(S(=O)(=O)c2ccc3c(c2)NC(=O)CS3)CC1	inactive
CC(C)(C)OC(=O)N/N=C/c1cn(-c2ccccc2)nc1-c1cccnc1	inactive
O=C(Nc1ccccc1-c1nc2ccccc2[nH]c1=O)c1cccs1	inactive
O=C(c1ccccc1)N1N=C(c2ccccc2O)CC1c1ccc(Br)cc1 (stereo unspecified)	inactive
Cc1cc(=O)[nH]c(SCc2cccc(F)c2)n1	inactive
Cc1cc(=O)n2[nH]c(-c3cccc(Cl)c3)cc2n1	inactive
COc1ccc(NC(=O)C(C)N2c3cccc4cccc(c34)S2(=O)=O)c(OC)c1 (stereo unspecified)	inactive
O=C(c1cc(COc2ccc(F)cc2F)on1)N1CCOCC1	inactive
CCc1ccc(S(=O)(=O)Nc2cc3c(cc2N2CCCCC2)n(C)c(=O)c(=O)n3C)cc1	inactive
C/C(=N\NC(=O)c1ccc(C)cc1)C1C(=O)c2ccccc2C1=O	0.562 µM (active)
O=C(c1ccco1)N1CCN(Cc2cccc(C(F)(F)F)c2)CC1	inactive
CCOc1ccccc1NC(=O)C12CC3CC(C1)CC(c1ccc(C)cc1)(C3)C2	inactive
O=C(c1cnn(-c2ccc(Cl)cc2)c1)c1ccccc1O	inactive
Cc1cccc(-n2ncc(Cl)c(Cl)c2=O)c1	14.1 µM (active)
CCN(CC(=O)Nc1ccc(C)c(S(=O)(=O)N(C)C)c1)Cc1ccccc1	inactive

SMILES	Potency
COc1ccc(NC2CCCN(C(=O)c3ccncc3)C2)cc1 (stereo unspecified)	inactive
CCOc1ccc(-c2nc(N)ncc2-c2ccccc2OC)c(O)c1	inactive
O=c1onc(-c2c(F)cccc2F)n1-c1ccccc1Cl	inactive
Cn1c(Nc2cccc(Cl)c2)nc2ccccc21	inactive
CCC(=O)Nc1nc2ccccc2n1Cc1ccccc1C	inactive
O=C(NCCc1c[nH]c2ccccc12)C1CCN(Cc2ccc(Br)cc2)CC1	inactive
COc1ccc(-c2nnc3ccc(SCc4ccccc4)nn23)cc1	inactive
CCC(=O)Nc1ccc2nc(C)n(Cc3ccccc3Cl)c(=O)c2c1	inactive
Clc1ccc(C2CC(c3cccs3)n3ncnc3N2)cc1Cl (stereo unspecified)	17.8 µM (active)
FC(F)(F)C1CCCN(c2nsc3ccccc23)C1 (stereo unspecified)	28.2 µM (active)
Cc1cc(C)nc(-n2nc(C)cc2NC(=O)c2ccc(F)cc2F)n1	3.16 µM (active)
CCCOc1ccc(-c2c(C(=O)N/N=C/c3ccco3)nnn2-c2nonc2N)cc1	15.8 µM (active)
COc1ccc(/C=C2/C(=O)N(c3ccccc3)N=C2C)c(OC)c1	inactive
COc1cc(NS(=O)(=O)c2ccc3ccccc3c2)c2ncccc2c1	708 nM (active) and 562 nM (active)
COc1ccc(/C=C2\SC(=O)N(CCC(=O)NCCCn3ccnc3)C2=O)cc1	inactive
O=C(CNC(=O)C1COc2ccccc2O1)N/N=C/c1cc(Br)c(O)c(Br)c1 (stereo unspecified)	inactive
CN(C)C(=O)CCC(=O)N1CCCCC1C(=O)Nc1ccc(Oc2ccccc2F)cc1 (stereo unspecified)	inactive
Cc1ccccc1N1CC(C(=O)Nc2nnc(SCCC3OCCO3)s2)CC1=O (stereo unspecified)	inactive
COc1ccc(/C=N/Nc2cc(N3CCOCC3)nc(C)n2)c(OC)c1	inactive
Cc1cc(C)n(-c2nc(SCC(=O)N3CCCC3)c3c4c(sc3n2)CCCC4)n1	10 µM (active)
CC(C)c1nc(SCC(=O)Nc2cccc(C(=O)O)c2)c2c3c(sc2n1)CCCC3	inactive
CCOc1ccc(N(CC(=O)Nc2ccccc2F)S(=O)(=O)c2c(C)[nH]c(=O)[nH]c2=O)cc1	inactive

SMILES	Potency
Cc1occc1C(=O)NC1CCCN(Cc2ccc(CC(C)C)cc2)C1 (stereo unspecified)	inactive
COc1cc(C(=O)N2CCN(C3CCC(C)CC3)CC2)cc(OC)c1OC (stereo unspecified)	inactive
CCOc1ncccc1C(=O)NCCc1ccc(OC)cc1	inactive
O=C(N/N=C/c1cccc2cccnc12)[C@H]1C[C@@H]1c1ccccc1	8.91 µM (active)
Cc1cccc(-n2ncc(C#N)c2-n2cccc2)c1	inactive
COC(=O)c1cccc(C(=O)N2CCC(CCC(=O)NCc3ccc(F)cc3)CC2)c1	inactive
O=C(Nc1nnc(-c2ccc(Cl)cc2)o1)c1ccccc1Br	4.47 µM (active)
Cc1ccccc1-n1cc(CNC(=O)C2CCC(=O)N(C3CC3)C2)cn1 (stereo unspecified)	inactive
CN(C)CCN(C(=O)C1=COCCO1)c1nc2ccc(Cl)cc2s1	inactive
CCOC(=O)N1CCN(C(c2cccnc2)c2ccc3cccnc3c2O)CC1 (stereo unspecified)	6.31 µM (active)
COc1cc(NC(=O)CN2C(=O)NC(C)(c3ccc(OC(F)F)cc3)C2=O)cc(OC)c1OC (stereo unspecified)	inactive
c1ccc2c(Nc3ccncc3)nc(-c3ccc4c(c3)OCO4)nc2c1	17.8 µM (active)
COc1ccc(N(C(=O)c2snc(C(N)=O)c2N)C(C(=O)NC2CCCC2)c2ccco2)cc1OC (stereo unspecified)	inactive
Cc1ccc(Oc2cc(NC(=O)CCCn3nc(C)c([N+](=O)[O-])c3C)cc([N+](=O)[O-])c2)cc1	1 µM (active)
Cc1c(NC(=O)/C=C/C(=O)O)cccc1[N+](=O)[O-]	inactive
O=C(NC(=S)Nc1ccccc1N1CCCCC1)c1ccc(F)cc1	6.31 µM (active)
CN(Cc1ccccc1)C(=O)C(=O)c1cn(CC(=O)N2CCCC2)c2ccccc12	inactive
Cc1ccc(CN2CCC(n3nccc3NC(=O)CCCc3ccccc3)CC2)o1	inactive
